# Activity calls are given as the source filed them.
# Key:
# [1] = system: PRMT1 (protein arginine N-methyltransferase 1); experiment: small molecules binding arginine methyltransferase PRMT1 – biochemical, small-molecule microarray, 635 nm fluorescence, primary screen (AID 1088); conditions: higher = more signal;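 further: binding of Prmt1 protein to compounds spotted on small-molecule microarray slides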
# [2] = growth effects on S. cerevisiae YJM789 – YJM789 clinical isolate, OD600, 24 h, basal, primary screen (AID 1089); conditions: higher = more signal, called active from +8 up or from −8 down;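 further: growth of clinical yeast isolate S. cerevisiae YJM 789 seeded 1000 cells per well; test concentration not given here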
# [3] = S. pombe growth modifiers, basal conditions – strain 972, OD600, 24 h, no modulator, primary screen (AID 1090);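 further: basal condition with compound alone and no growth modifier present; test concentration not given here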; conditions: S. pombe 972 growth, higher = more signal, called active from +8 up or from −8 down
# [4] = budding yeast growth modifiers under rapamycin – strain BY4716, OD600, 96 h, primary screen (AID 1091); further: test concentration not given here; conditions: S. cerevisiae BY4716 + rapamycin, higher = more signal, called active from +8 up or from −8 down
# [5] = molecular target: Torsin-1A-interacting protein 2 (Homo sapiens) (UniProt Q8NFQ8); experiment: small molecules binding lysate-expressed LULL1 – cell lysate, human LULL1 lysate, 635/667 nm fluorescence, primary screen (AID 1092); conditions: small-molecule microarray, hLULL1 lysate binding, 635 nm fluorescence; higher = more signal;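 further: probe is lysate of COS7 cells overexpressing human LULL1; score merges per-feature 667 nm fluorescence with signal-to-noise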
# Torsin-1A-interacting protein 2 (Homo sapiens), sequence (Q8NFQ8 whole entry, looked up): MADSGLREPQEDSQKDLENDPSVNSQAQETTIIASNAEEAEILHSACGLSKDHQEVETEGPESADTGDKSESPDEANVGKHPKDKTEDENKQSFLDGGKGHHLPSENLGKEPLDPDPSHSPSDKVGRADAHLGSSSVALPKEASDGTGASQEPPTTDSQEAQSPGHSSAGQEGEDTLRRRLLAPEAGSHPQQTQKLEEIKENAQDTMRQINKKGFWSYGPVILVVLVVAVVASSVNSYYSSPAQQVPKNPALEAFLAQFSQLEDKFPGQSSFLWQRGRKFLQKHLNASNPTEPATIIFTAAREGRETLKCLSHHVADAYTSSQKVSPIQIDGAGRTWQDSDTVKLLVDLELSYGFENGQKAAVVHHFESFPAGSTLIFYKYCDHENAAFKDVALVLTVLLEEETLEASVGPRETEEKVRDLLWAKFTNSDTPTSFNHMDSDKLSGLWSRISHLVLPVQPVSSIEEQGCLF
# [6] = optical density change of DRC41 E. coli – strain DRC41, OD650, 24 h, E. coli filamentation project, primary screen (AID 1093);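 further: MC1000 strain lacking acrAB efflux and sulA so SOS filamentation is blocked; test concentration not given here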; conditions: E. coli DRC41 growth, higher = more signal, called active from +8 up or from −8 down
# [7] = probe aLefty2 binding to arrayed compounds – biochemical, biotinylated probe, 635/667 nm fluorescence, primary screen (AID 1094); conditions: small-molecule microarray, higher = more signal;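 further: score merges spot fluorescence near 667 nm with spot signal-to-noise ratio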
# [8] = system: Noggin (protein binding on small-molecule microarray); experiment: small molecules binding Noggin protein – biochemical, 635/667 nm fluorescence, primary screen (AID 1095); conditions: 635 nm fluorescence, higher = more signal;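 further: score merges 667 nm feature fluorescence with signal to noise over triplicate slides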
# [9] = molecular target: Neurogenic locus notch homolog protein 3 (Homo sapiens) (UniProt Q9UM47); experiment: small molecules binding NOTCH3 protein – biochemical, 635/667 nm fluorescence, primary screen (AID 1096); conditions: small-molecule microarray, 635 nm fluorescence, higher = more signal
# Neurogenic locus notch homolog protein 3 (Homo sapiens), sequence (Q9UM47 whole entry, looked up): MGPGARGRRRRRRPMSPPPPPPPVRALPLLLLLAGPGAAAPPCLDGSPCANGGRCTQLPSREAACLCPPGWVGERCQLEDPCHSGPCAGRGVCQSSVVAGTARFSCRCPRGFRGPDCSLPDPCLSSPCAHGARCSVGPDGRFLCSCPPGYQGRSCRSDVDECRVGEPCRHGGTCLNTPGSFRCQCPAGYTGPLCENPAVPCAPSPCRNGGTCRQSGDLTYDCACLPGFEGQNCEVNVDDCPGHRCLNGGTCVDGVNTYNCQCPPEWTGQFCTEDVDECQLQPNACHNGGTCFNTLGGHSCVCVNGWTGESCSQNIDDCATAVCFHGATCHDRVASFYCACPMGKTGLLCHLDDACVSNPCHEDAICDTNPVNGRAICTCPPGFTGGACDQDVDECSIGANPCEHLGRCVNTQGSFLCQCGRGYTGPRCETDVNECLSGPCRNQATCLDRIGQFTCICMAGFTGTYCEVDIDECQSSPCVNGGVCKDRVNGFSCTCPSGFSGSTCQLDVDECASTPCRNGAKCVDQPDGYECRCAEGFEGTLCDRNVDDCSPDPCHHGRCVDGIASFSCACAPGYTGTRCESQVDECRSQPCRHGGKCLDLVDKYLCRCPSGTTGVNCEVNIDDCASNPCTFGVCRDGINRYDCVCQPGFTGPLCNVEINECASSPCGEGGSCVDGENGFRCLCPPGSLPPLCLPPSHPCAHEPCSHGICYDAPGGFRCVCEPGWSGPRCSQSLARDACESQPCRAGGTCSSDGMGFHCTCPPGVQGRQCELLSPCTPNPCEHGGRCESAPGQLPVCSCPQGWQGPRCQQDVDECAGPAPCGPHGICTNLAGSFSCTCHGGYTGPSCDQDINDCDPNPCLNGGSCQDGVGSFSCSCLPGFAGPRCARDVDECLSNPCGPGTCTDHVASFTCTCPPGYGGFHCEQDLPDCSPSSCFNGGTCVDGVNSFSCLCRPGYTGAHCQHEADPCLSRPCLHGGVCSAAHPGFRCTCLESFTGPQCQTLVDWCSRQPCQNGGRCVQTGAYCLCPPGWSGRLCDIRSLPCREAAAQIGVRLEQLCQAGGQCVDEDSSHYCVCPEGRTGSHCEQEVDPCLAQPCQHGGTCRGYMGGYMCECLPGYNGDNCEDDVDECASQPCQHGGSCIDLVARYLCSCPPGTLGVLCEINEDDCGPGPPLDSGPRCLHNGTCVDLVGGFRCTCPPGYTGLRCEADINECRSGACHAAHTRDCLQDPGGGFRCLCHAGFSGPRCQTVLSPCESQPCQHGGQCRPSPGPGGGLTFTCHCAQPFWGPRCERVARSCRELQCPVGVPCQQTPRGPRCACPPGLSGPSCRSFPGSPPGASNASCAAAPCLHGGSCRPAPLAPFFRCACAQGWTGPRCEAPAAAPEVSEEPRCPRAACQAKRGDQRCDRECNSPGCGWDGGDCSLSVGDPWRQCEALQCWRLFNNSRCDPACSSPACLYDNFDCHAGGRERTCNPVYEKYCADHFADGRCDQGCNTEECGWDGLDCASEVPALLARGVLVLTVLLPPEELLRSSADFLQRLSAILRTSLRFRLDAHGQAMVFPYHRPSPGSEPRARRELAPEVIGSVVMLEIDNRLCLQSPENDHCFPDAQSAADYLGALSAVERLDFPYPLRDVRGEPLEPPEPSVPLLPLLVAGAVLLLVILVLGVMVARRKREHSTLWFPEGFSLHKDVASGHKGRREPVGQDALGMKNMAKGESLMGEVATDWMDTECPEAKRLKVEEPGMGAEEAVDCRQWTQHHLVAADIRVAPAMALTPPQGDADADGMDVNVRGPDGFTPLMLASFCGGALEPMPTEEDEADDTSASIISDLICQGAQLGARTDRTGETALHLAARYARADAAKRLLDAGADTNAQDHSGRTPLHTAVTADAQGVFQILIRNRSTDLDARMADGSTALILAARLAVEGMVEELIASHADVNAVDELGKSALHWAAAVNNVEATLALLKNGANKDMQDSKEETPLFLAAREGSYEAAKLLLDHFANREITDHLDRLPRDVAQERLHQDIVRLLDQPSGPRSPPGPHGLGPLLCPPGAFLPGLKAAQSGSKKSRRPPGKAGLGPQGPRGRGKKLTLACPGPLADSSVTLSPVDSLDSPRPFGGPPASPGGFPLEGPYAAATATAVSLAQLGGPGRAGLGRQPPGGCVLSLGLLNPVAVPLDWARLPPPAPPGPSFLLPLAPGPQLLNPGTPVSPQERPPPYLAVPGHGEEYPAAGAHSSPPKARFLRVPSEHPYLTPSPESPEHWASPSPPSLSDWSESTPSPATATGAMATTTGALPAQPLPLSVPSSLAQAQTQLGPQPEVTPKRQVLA
# [10] = probe aEGFR binding to arrayed compounds – biochemical, biotinylated probe, 635/667 nm fluorescence, primary screen (AID 1097); conditions: small-molecule microarray, higher = more signal;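 further: probe is a biotinylated anti-EGFR antibody binding compounds printed on slides; score combines fluorescence near 667 nm and signal to noise of each spot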
SMILES,composite z-score [1],z-score [2],z-score [3],z-score [4],composite z-score [5],z-score [6],composite z-score [7],composite z-score [8],composite z-score [9],composite z-score [10]
COc1ccc([Si](C)(C)[C@H]2[C@H](CC(=O)N3CCC[C@H]3CO)O[C@@]3(C(=O)N(Cc4cccc(N5CCOC5=O)c4)c4ccccc43)[C@@H]2C)cc1,1.55,-1.53 (inactive),0.239 (inactive),-1.71 (inactive),1.02,1.78 (inactive),-0.23,1.28,1.11,-0.0271
NC(=O)[C@@]1(Cc2ccccc2)N=C(c2ccc(OCCCO)cc2)O[C@H]1c1ccccc1,0.439,3.21 (inactive),1.04 (inactive),-0.0393 (inactive),2.41,1.95 (inactive),0.0694,0.0537,-0.0043,-0.0996
CC1CC/C=C\[C@H]2OC34C=CCN(Cn5nnc6ccccc65)C(=O)[C@H]3N(CCCCCO)C(=O)[C@@H]4C2C(=O)O1 (stereo not given in full),0.547,0.31 (inactive),0.423 (inactive),-0.644 (inactive),2.47,0.752 (inactive),-0.169,-0.355,-0.432,-0.18
COCCOC(=O)N1C(=O)[C@@]2(c3cc(C#CC4(O)CCCCCC4)ccc31)[C@H](C(=O)Nc1nc3ccccc3s1)[C@H]1C(=O)O[C@H](c3ccccc3)[C@H](c3ccccc3)N1[C@@H]2c1ccc(OCCO)cc1,1.55,2.38 (inactive),1.32 (inactive),4.01 (inactive),1.87,0.76 (inactive),-0.0458,1.45,1.09,0.0064
CCOC(=O)C[C@H]1[C@H](OC(=O)c2cc3ccccc3oc2=O)[C@@H](NC(=O)CC(C)C)c2cc(OCCCO)ccc2N1C(=O)c1ccccc1,0.983,-0.789 (inactive),-0.769 (inactive),-0.193 (inactive),1.52,2.64 (inactive),-0.0661,0.805,0.606,-0.0828
COCCCNC(=O)[C@@]1(Sc2ccc(C)cc2)CC(=O)N(Cc2ccccc2Cl)[C@@H]1c1ccc(CO)cc1,1.54,-0.15 (inactive),-0.429 (inactive),-0.439 (inactive),2.74,-1.29 (inactive),0.0112,1.05,1.12,-0.0874
COC(=O)[C@@]1(Cc2ccc(OC)cc2)[C@H]2c3cc(C(=O)N4CCCC4)n(Cc4nc5ccccc5[nH]4)c3C[C@H]2CN1C(=O)c1ccccc1,0.661,-0.0237 (inactive),0.955 (inactive),2.07 (inactive),3.73,0.138 (inactive),0.759,-0.214,1.05,0.225
OCCCC1=CC(C2CC2)N(Cc2cccc(OC(F)(F)F)c2)CC1 (stereo not given),0.352,-2.88 (inactive),-2.33 (inactive),-1.72 (inactive),0.25,-0.454 (inactive),-0.264,-0.177,-0.477,-0.157
CCCNC(=O)[C@@]1(Sc2ccc(C)cc2)CC(=O)N(Cc2ccccc2C(F)(F)F)[C@@H]1c1ccc(CO)cc1I,1.53,-0.36 (inactive),-2.45 (inactive),0.283 (inactive),2.19,-1.57 (inactive),-0.0125,0.932,0.958,-0.0435
O=C1O[C@H](c2ccccc2)[C@H](c2ccccc2)N2[C@H]1[C@@H](C(=O)NC[C@H](O)c1ccccc1)[C@]1(C(=O)Nc3ccccc31)[C@H]2c1ccc(O)cc1,1.39,0.754 (inactive),0.817 (inactive),1.7 (inactive),2.56,-0.408 (inactive),-0.134,0.798,0.608,-0.108
C=C(CCCC)/C(=C/C[C@@H](OC(C)=O)c1cccc(OCCO)c1)c1cnc2ccccc2c1,1.29,0.0358 (inactive),-0.328 (inactive),0.142 (inactive),0.268,1.24 (inactive),-0.194,1.73,0.86,-0.0828
O=C(O)[C@H]1C[C@H]2C(=O)N3CCC[C@H]3C(=O)N2[C@H]1c1ccc(O)cc1,-0.57,0.428 (inactive),-0.613 (inactive),0.333 (inactive),0.631,0.863 (inactive),0.0212,-0.571,-1.23,-0.268
COc1cc(CO)cc(I)c1O[C@H]1C=C(C(=O)NCCO)C[C@@H](N(C(=O)c2cc3ccccc3oc2=O)C2CCCCCC2)[C@@H]1O,-0.446,-0.13 (inactive),-1.59 (inactive),-1.26 (inactive),-0.188,1.86 (inactive),-0.198,0.437,0.383,-0.207
O=C(CS)NCCCCCNC(=O)[C@@H]1C[C@@H]2C(=O)NCC(=O)N2[C@@H]1c1ccc(O)cc1,1.08,0.118 (inactive),-0.771 (inactive),0.494 (inactive),1.47,2.13 (inactive),-0.124,0.362,0.179,-0.15
Cc1ccc(S[C@]2(C(=O)O)CC(=O)N(Cc3ccccc3C(F)(F)F)[C@@H]2c2ccc(CO)cc2I)cc1,0.471,-1.73 (inactive),-2.36 (inactive),0.695 (inactive),1.65,-1.11 (inactive),-0.205,-0.571,-1.02,-0.213

# Source: PubChem BioAssay
